Results filed as inconclusive are left out. Entries that show only a call come without a potency. Activity calls are given as the source filed them. Calls come from the whole dose curve; as a rule, active = well fitted cell-killing curve with a large enough effect; inconclusive = small, poorly fitted or top-dose-only effect; inactive = flat fitted curve, though single readings scatter.
Assay: qHTS of pediatric cancer cell lines to identify multiple opportunities for drug repurposing: Confirmatory screen for SK-N-SH cells (AID 1347129);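 note: cells exposed to compound for 48 h before viability read; nearly all actives have a fitted effect of over 60% in size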
Conditions: SK-N-SH neuroblastoma cell viability; series mostly up to 46.1 µM
Method in brief: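 Cells (500-1,000/well) rested 5 h, then received compounds for 48 h; metabolically active cells were measured by CellTiter-Glo luminescence. Final concentrations spanned up to 46 µM (MIPE, 11-point) or 0.59 nM-46 µM (NPC, 8-point) in primary screens, 11-point in follow-ups.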
Potency is the fitted concentration of half-maximal effect.

Q: Which Potency does the source give for `CC1C(=O)OC2C(O)C34C5CC(C(C)(C)C)C36C(OC(=O)C6O)OC4(C(=O)O5)C12O` (stereo unspecified) here?
A: inactive

Q: For `FC(F)(F)c1ccc(C=Cc2nc(COc3ccc(CCCCn4ccnn4)cc3)co2)cc1`, which Potency is on record?
A: inactive

Q: Which Potency does the source give for `Cc1ccc(C(=O)N(CCCN)[C@@H](c2nc3cc(Cl)ccc3c(=O)n2Cc2ccccc2)C(C)C)cc1` here?
A: 12.1 µM (active)

Q: With `C[C@H](c1ccc(F)cc1CCCC(=O)O)N(c1cc(F)ccc1F)S(=O)(=O)c1ccc(Cl)cc1` as the compound, how does the Potency read?
A: inactive

Q: For `CO[C@H]1/C=C\O[C@@]2(C)Oc3c(C)c(O)c4c(O)c(c5c(nc6cc(C)ccn65)c4c3C2=O)NC(=O)C(C)=CC=C[C@H](C)[C@H](O)[C@@H](C)[C@@H](O)[C@@H](C)[C@H](OC(C)=O)[C@H]1C`, which Potency is on record?
A: inactive

Q: Which Potency does the source give for `NC(N)=Nc1nc(CSCCC(N)=NS(N)(=O)=O)cs1` here?
A: inactive

Q: For `COC(=O)[C@H](c1ccccc1Cl)N1CCc2sccc2C1`, which Potency is on record?
A: inactive

Q: For `CO[C@H]1/C=C\O[C@@]2(C)Oc3c(C)c(O)c4c(O)c(c(C=NN5CCN(C6CCCC6)CC5)c(O)c4c3C2=O)NC(=O)C(C)=CC=C[C@H](C)[C@H](O)[C@@H](C)[C@@H](O)[C@@H](C)[C@H](OC(C)=O)[C@H]1C`, which Potency is on record?
A: inactive

Q: For `CCC[C@H](N[C@@H](C)C(=O)N1[C@@H]2CCCC[C@H]2C[C@H]1C(=O)O)C(=O)OCC`, which Potency is on record?
A: inactive

Q: With `CC1=C(CC(=O)O)c2cc(F)ccc2C1=Cc1ccc(S(C)=O)cc1` (stereo unspecified) as the compound, how does the Potency read?
A: inactive

Q: Which Potency does the source give for `CC[C@]1(O)C[C@H]2CN(CCC3=c4ccccc4=N[C]3[C@@](C(=O)OC)(c3cc4c(cc3OC)N(C)[C@H]3[C@@](O)(C(N)=O)[C@H](O)[C@]5(CC)C=CCN6CC[C@]43[C@@H]65)C2)C1` here?
A: 1.18 µM (active)

From PubChem BioAssay (NCATS)
